An excerpt weighted towards active compounds, which were near 12% of everything screened.
L3MBTL1 inh – qHTS Assay for the Inhibitors of L3MBTL1; AlphaScreen L3MBTL1–H3K9me1 peptide binding; actives 0.66% (n = 230,000); Lethal(3)malignant brain tumor-like protein 1 (Homo sapiens), Q9Y468; Potency, µM (titrated, usually from 57.1 µM), without a hit: at the highest dose activity, negative = inhibition, actives largely listed as inhibitors; further: on the % scale 0 is the no-effect control and ±100 the full control effect; nearly all actives have a fitted effect of over 60% in size
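First, the protein-peptide complex forms for 30 min at room temperature (L3MBTL1 50 nM, biotinylated H3K9me1 peptide 75 nM). Next, compounds are pin-transferred and incubated 30 min. Finally, AlphaScreen beads are added and read after 30 min.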
JMJD2A Tudor – qHTS Assay for Inhibitors of JMJD2A-Tudor Domain; AlphaScreen JMJD2A-Tudor / H3K4me3 peptide binding; Potency, µM (series often up to 114 µM), for inactives: at the highest dose activity change, negative = inhibition, usual class: inhibitors; actives 4.4% (n = 390,000); AID 504339, 2011; further: on the % scale 0 is the no-effect control and ±100 the full control effect; nearly all actives have a fitted effect of over 50% in size
HP1b binding inh – HTS for Inhibitors of HP1-beta Chromodomain Interactions with Methylated Histone Tails | Chromobox protein homolog 1 (Homo sapiens), P83916 | AlphaScreen HP1-beta / biotin-H3K9me3 peptide binding | Potency, µM (top dose mostly 114 µM), inactives show top-dose activity change, negative = inhibition, usual class: inhibitors | actives 0.56% (n = 390,000) | AID 540317, 2011; further: nearly all actives have a fitted effect of over 70% in size
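Compound inhibition of the preformed complex between 50 nM HP1-beta and 50 nM biotinylated H3K9me3 peptide was read by AlphaScreen. Buffer was PBS pH 7.4 with 0.01% Tween-20. Incubations ran 30 min at room temperature, with 10 ug/mL donor/acceptor beads.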
Sfp PPTase inh – qHTS Assay for Inhibitors of Bacillus subtilis Sfp phosphopantetheinyl transferase (PPTase). 4'-phosphopantetheinyl transferase ffp (Bacillus subtilis), Q9F4F7. Biochemical Sfp PPTase activity, qHTS. actives 3.5% (n = 310,000). Potency, µM, inactives show largest response in the series, negative = inhibition, usual class: inhibitors;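 further: the enzyme is Sfp with the accession as filed and its product quenches rhodamine fluorescence; 0% = enzyme reaction without inhibitor and -100% = no enzyme wells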
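Buffer: 50 mM Hepes-Na pH 7.6, 10 mM MgCl2, 0.01% Nonidet P-40, 0.01% BSA. Enzyme 15 nM, pre-exposed to compound 15 min; substrates then added and fluorescence change tracked over 30 min.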
BAZ2B inh – qHTS Assay for Inhibitors of BAZ2B. Bromodomain adjacent to zinc finger domain protein 2B (Homo sapiens), Q9UIF8. AlphaScreen BAZ2B-H3K14Ac peptide displacement. Potency, µM (series often up to 114 µM), for the others: at the top dose activity change, negative = inhibition, usual class: inhibitors. actives 4.4% (n = 360,000); further: on the % scale 0 is the no-effect control and ±100 the full control effect; nearly all actives have a fitted effect of over 60% in size
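Multi-concentration screen (max 110 uM) measuring displacement of acetylated histone H3 peptide from BAZ2B by AlphaScreen, using 50 nM protein, 50 nM peptide and 10 ug/mL streptavidin donor plus Ni-chelate acceptor beads.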
G9a block – qHTS Assay for Inhibitors of Histone Lysine Methyltransferase G9a; Histone-lysine N-methyltransferase EHMT2 (Homo sapiens), Q96KQ7; actives 8.8% (n = 350,000); Potency, µM (series often up to 102 µM), inactives show at the highest dose activity, negative = inhibition, actives largely listed as inhibitors; G9a H3K9 monomethylation, AlphaScreen, 2 h; further: on the % scale 0 is the no-effect control and ±100 the full control effect; nearly all actives have a fitted effect of over 75% in size
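G9a (20 nM) was preincubated 15 min with compound, then reacted 2 h at room temperature with 500 nM biotin-H3K9 peptide and 20 µM SAM. Monomethyl-H3K9 detected by AlphaScreen using anti-H3K9me1 antibody.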
* hit, by the source's call; ? = inconclusive; . = not tested or not shown; [ ] = remark or other dose. The call rests on the fitted dose curve; in most records, active means well fitted curve in the direction sought with a large enough effect; inconclusive means small, poorly fitted or top-dose-only effect, or another doubt; inactive means no such curve, though single readings can be large; an effect the other way counts as inactive or inconclusive. Potency means the concentration at half of the fitted maximal effect.

SMILES | L3MBTL1 inh | JMJD2A Tudor | HP1b binding inh | Sfp PPTase inh | BAZ2B inh | G9a block
Cc1cc(F)ccc1NCC(=O)Nc1ccccc1Br | -1% | -18% | 4% | ? | 6% | 50µM*
COc1ccc2oc(=O)c(C(=O)NCc3ccccc3)cc2c1 | 0% | -10% | 34% | 24% | 2% | 32%
COc1ccc(CCN2C(=O)CC(N3CCOCC3)C2=O)cc1OC (centres undefined) | -1% | -7% | 21% | 6% | 10% | 10%[59 µM]
NS(=O)(=O)c1ccc(N/C=C\C(=O)c2ccc3ccccc3c2)cc1 | 2% | -25% | 27% | -5% | ? | 8.9µM*
Cc1cc(C)c(NC(=O)Cc2ccc(-n3c(C)nc4cccnc43)cc2)c(C)c1 | . | -21% | 20% | . | -8% | -10%[59 µM]
CCOC(=O)/C=C/C(=O)Nc1cccc([N+](=O)[O-])c1 | -1% | ? | ? | 2.8µM* | ? | ?
c1ccc(Nc2ccccc2)cc1 | 6% | -13% | 28% | . | -2% | ?
CN(C)c1ccc(-c2nc(NC3CCNCC3)c3ccccc3n2)cc1 | . | . | . | -23% | . | .
COCCSc1ccccc1C(=O)NCc1ccc(S(N)(=O)=O)cc1 | . | -18% | 9% | -9% | 37% | 45µM*
COc1ccc(N2CCN(C(=O)C(CC(C)C)NS(=O)(=O)c3ccc4nc(C)sc4c3)CC2)cc1 (centres undefined) | . | -24% | 9% | . | ? | ?
N#Cc1nc(Cc2cccc3ccccc23)oc1NCc1ccc(F)cc1 | -17% | ? | ? | 22% | ? | 25µM*
CC(C)[C@H](NC(=O)CNC(=O)OC(C)(C)C)C(=O)N[C@H](C=O)C(C)C | . | . | . | 27% | . | 27%[59 µM]
Cc1ccc(OCc2nc3ccccc3n2CCOc2ccc(Cl)cc2)cc1 | . | -2% | 56% | . | 14% | 25%[59 µM]
O=C(Nc1cccc(Cl)c1)N1CC2CCCN2c2ccccc21 (centres undefined) | . | 14µM* | ? | . | 18µM* | 2.2µM*
Nc1c(/C=C2/C=CC(=O)C(O)=C2)c(=O)nc2sc(CC(=O)N3CCCCC3)nn12 | . | ? | 53% | -1% | 10µM* | 10µM*
O=C(c1ccco1)N1CCN(C2CC(=O)N(c3ccc(F)c(Cl)c3)C2=O)CC1 (centres undefined) | . | -3% | 36% | 10% | 3% | 28µM*
CN(C)/N=C/C=C1\CCC/C(=C/c2cccs2)C1=O | -23% | ? | -5% | 20% | ? | -35%
O=C(NNS(=O)(=O)c1cccc(Cl)c1Cl)c1cccc(S(=O)(=O)N2CCOCC2)c1 | 6% | ? | 8% | -12% | 3% | 32µM*
Cc1[nH]c2ccc(Br)cc2c(=S)c1C/C=C/Cl | ? | -31% | 3% | 10% | ? | 35µM*
Nn1c(SCCOc2ccccc2)nnc1-c1cccnc1 | 5% | -16% | 25% | 2% | -3% | 50µM*
